Drawing on PubChem BioAssay (EPA / NIEHS), this text covers outcome and AC50 for 15 compounds.

The nature of assay [1]: Tanguay_ZF_120hpf_SWIM_legacy: (Legacy) Oregon State University Tanguay Lab 120 Hour Post-fertilization zebrafish Assay for Swim Bladder Malformation (AID 2283654).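 Note: swim bladder malformation in each larva scored yes or no under brightfield.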 The essentials: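 Dechorionated wild-type Tropical 5D zebrafish embryos, one per well from 6 hpf, were statically exposed at 28C until 120 hpf in 0.64% DMSO. Swim bladder malformation scored as present/absent by brightfield microscopy; not scored in dead larvae.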

A short description of assay [2]: Tanguay_ZF_120hpf_NC_legacy: (Legacy) Oregon State University Tanguay Lab 120 Hour Post-fertilization zebrafish Assay for Notochord and Tail Malformation (AID 2283656). An outline of the steps: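 Dechorionated 5D zebrafish, 1/well from 6 hpf; static exposure to 120 hpf, 28C, sealed, dark; final DMSO 0.64% v/v. NC scored binary (present/absent); dead embryos not scored. Fit vs DMSO baseline, gain direction.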

Read-out in assay [3]: solute carrier (SLC10A1), SLC10A1 (gene 6554)
The experiment in a line: LTEA_HepaRG_SLC10A1: Life Technologies and Expression Analysis (LTEA) Assay for solute carrier (SLC10A1) using HepaRG (AID 2283657; active = hit-call score of the fitted dose curve at least 0.9, where 1 is the maximum; inactive = score below 0.9). The conditions noted are these: mRNA level, 48 h; actives raise or lower the signal. An outline of the steps: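 HepaRG cells (single lot) exposed 48 h in serum-free induction medium, 8-point half-log series from 100 uM top in 0.5% DMSO, duplicate. SLC10A1 mRNA by qRT-PCR normalised to ACTB, GAPDH, POLR2A; bidirectional fit versus DMSO.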

Read-out in assay [4]: matrix metalloproteinase-1 (MMP1), MMP1 (gene 4312)
The experiment in a line: LTEA_HepaRG_MMP1: Life Technologies and Expression Analysis (LTEA) Assay for matrix metalloproteinase-1 (MMP1) using HepaRG (AID 2283658; active = hit-call score of the fitted dose curve at least 0.9, where 1 is the maximum; inactive = score below 0.9). The conditions noted are these: mRNA level, 48 h; actives raise or lower the signal. The essentials:
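Differentiated human HepaRG cells, 48 h post-plating in serum-free induction medium, were exposed 48 h to eight half-log concentrations topping at 100 uM in 0.5% DMSO, duplicate. MMP1 mRNA measured by Fluidigm TaqMan qRT-PCR, normalized to ACTB, GAPDH, POLR2A; bidirectional fits versus DMSO.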

Assay [5] in a line: CCTE_Simmons_CellTiterGLO_HEK293T: Viability Assessment in CCTE's Assays for Thyroperoxidase (TPO) Inhibition, Simmons Lab (AID 2283665).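 For AC50: cells exposed to compound for 24 h before readout; actives reduce ATP signal below DMSO vehicle meaning cytotoxicity.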 An outline of the steps:
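Cytotoxicity counter-screen: human HEK293T cells in low-serum (1% FBS) medium receive test chemical, 5 nM to 87.5 uM final, for 24 h; ATP is quantified by luciferase luminescence.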

A short description of assay [6]: Tanguay_ZF_120hpf_TR_legacy: (Legacy) Oregon State University Tanguay Lab 120 Hour Post-fertilization zebrafish Assay for Touch Response (AID 2283667). The essentials:
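Tropical 5D wild-type zebrafish embryos statically exposed to 120 hpf at 28°C, sealed and dark-covered, 0.64% DMSO final; touch response scored as present/absent by brightfield microscopy at 120 hpf. Trimethyltin chloride 5 uM positive control; dead embryos not scored.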

Read-out in assay [7]: Cytochrome P450 (CYP24A1_1), CYP24A1 (gene 1591)
The experiment in a line: LTEA_HepaRG_CYP24A1_1: Life Technologies and Expression Analysis (LTEA) Assay for Cytochrome P450 (CYP24A1_1) using HepaRG (AID 2283671; active = hit-call score of the fitted dose curve at least 0.9, where 1 is the maximum; inactive = score below 0.9). The conditions noted are these: mRNA level, 48 h; actives raise or lower the signal. The essentials: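 Differentiated human HepaRG cells in serum-free induction medium, exposed 48 h in duplicate to eight half-log concentrations from 100 uM top, 0.5% DMSO. Transcript measured by TaqMan qRT-PCR, normalised to ACTB, GAPDH, POLR2A; bidirectional fitting versus DMSO.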

Assay [8] is described as follows: CCTE_Padilla_ZF_144hpf_TERATOSCORE: (Legacy) CCTE's 144 Hour Post-fertilization zebrafish Assay Teratoscore, Padilla Lab (AID 2283679; active = hit-call score of the fitted dose curve at least 0.9, where 1 is the maximum; inactive = score below 0.9;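 for AC50: zebrafish embryos with chorions exposed by immersion from 6-8 hpf to 5 dpf with daily renewal; teratogenicity score from eye scoring of death hatching and malformations at 144 hpf; higher score means more developmental defects relative to DMSO baseline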). The essentials:
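Larvae scored by eye at 144 hpf for death, hatching and malformations after a day in clean Hanks'. Before that, daily-renewed exposure at 80 uM (0.4% DMSO, 26C) from roughly 6-8 hpf through 5 dpf, 4 embryos per chemical.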

Assay [9] is described as follows: Tanguay_ZF_120hpf_ActivityScore_legacy: (Legacy) Oregon State University Tanguay Lab 120 Hour Post-fertilization zebrafish Assay Score for Activity (AID 2283742). The essentials:
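Dechorionated Tropical 5D embryos, one per well from 6 hpf, statically exposed to 120 hpf at 28 °C in 0.64% DMSO. Mortality and malformations scored binary by brightfield microscopy; activity score combines 18 endpoints, fitted positively versus DMSO.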

The nature of assay [10]: CEETOX_H295R_MTT_cell_viability: Viability Assessment in the CeeTox HT-H295R MTT Assay (AID 2283718; active = hit-call score of the fitted dose curve at least 0.9, where 1 is the maximum; inactive = score below 0.9;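 for AC50: curve fitted both ways so AC50 may mark viability loss or gain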). The essentials:
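Human H295R adrenal cells, prestimulated 48 h with 10 uM forskolin, were exposed 48 h to chemicals in 0.1% DMSO. Viability was measured in the same wells by MTT (0.5 mg/ml, 4 h, 37 C), absorbance 570/650 nm, as percent of controls.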

Assay [11] can be described thus: Tanguay_ZF_120hpf_TRUN_legacy: (Legacy) Oregon State University Tanguay Lab 120 Hour Post-fertilization zebrafish Assay for Truncated Body (AID 2283655). The essentials:
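Dechorionated Tropical 5D wild-type embryos placed singly from 6 hpf and statically exposed to 120 hpf at 28C, final DMSO 0.64%. Truncated body scored as present/absent by brightfield; not scored in dead embryos.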

Results filed as inconclusive are left out. Calls of active or inactive are those of the source. Rule for the calls, unless noted: active = hit-call score of the fitted dose curve at least 0.9, where 1 is the maximum; inconclusive = response in the unintended direction; inactive = score below 0.9.

As usually defined, the AC50 is the midpoint of the concentration-response curve, whichever way the signal moves. Take `CC(=O)OC/C=C(\C)CCC=C(C)C`: the compound was classed as inactive in assay [1], in assay [2], in assay [3], in assay [4], in assay [6] and in assay [7]. Moreover, the compound was classed as inactive in assay [9]. Moreover, the AC50 in [5] is 24.6 µM (active); in assay [8] it was 52.8 µM (active).

For the compound `c1cc(-c2ccncc2)ccn1`, the outcome in assay [1], in [2], in [6], in [10] and in [9] was inactive.

Turning to `CCc1c(C(=O)NN2CCCCC2)nn(-c2ccc(Cl)cc2Cl)c1-c1ccc(Br)cc1`, the compound was classed as inactive in assay [1] and in [2]. In addition, in [8], the concentration at half-maximal activity (AC50) was 0.533 µM (active).

On to `CCCCCCCCCCCCCCCCCC(=O)O`, for which the compound was called inactive in assay [1], in assay [11] and in [6].

As for `C[C@]12C=CC(=O)C=C1CC[C@@H]1[C@@H]2C(=O)C[C@@]2(C)[C@H]1CC[C@]2(O)C(=O)CO`, the outcome in assay [1], in [2], in [5], in [6], in assay [8] and in [9] was inactive. In addition, the AC50 in assay [10] is 0.844 µM (active).

Consider `CC=Cc1ccc(O)c(OC)c1`, for which the compound was classed as inactive in assay [1], in [2], in assay [5] and in assay [10]. In [8], the AC50 was 53.8 µM (active).

`CC(=O)C(C)=CC1C(C)=CCCC1(C)C` (configuration not stated): the call in assay [11], in [2], in assay [8] and in [9] was inactive.

Regarding `C1CCC(SSC2CCCCC2)CC1`, the compound was classed as inactive in [11], in assay [2], in assay [3], in [4], in assay [7] and in assay [8].

Regarding `CCCCN(CCCC)CCCC`, the call in assay [11], in assay [2], in assay [3], in assay [4], in assay [6] and in [7] was inactive.

`CNC(=O)[C@H]1O[C@@H](n2cnc3c(NCc4cc(Cl)ccc4OCc4cc(C)no4)ncnc32)[C@H](O)[C@@H]1N`: the compound was called inactive in assay [11], in assay [2] and in assay [6].

`CC(=O)Oc1ccccc1C(=O)O`: the result in assay [11] and in [2] was inactive.

As for `COc1cc(C=O)ccc1O`, the AC50 in assay [11] was 50 µM (active); in [8], 11.8 µM (active); in [9], 69.8 µM (active). In addition, the call in assay [2], in assay [3], in assay [4] and in [7] was inactive.

Regarding `CC(C)c1ccc(C(=O)N=C(N)N)cc1S(C)(=O)=O`, the outcome in [1], in assay [11], in [6] and in assay [9] was inactive.

Take `CNCc1cc(F)ccc1Oc1ccc(Cl)c(Cl)c1`: the outcome in [1] and in assay [2] was inactive. Also, in assay [8], the AC50 is 15.7 µM (active).

As for `Nc1nc(N)c2nc(CNc3ccc(C(=O)N[C@@H](CCC(=O)O)C(=O)O)cc3)cnc2n1`, the outcome in assay [11], in assay [2], in assay [6] and in [9] was inactive. The AC50 in assay [5] is 0.189 µM (active).
